# From PubChem BioAssay
# Where “and” joins values, the source holds several entries; their conditions need not be identical. Identical values can stand only once. Records with an inconclusive call do not appear. For some of these results: Entries with a potency or affinity are not part of this list. Calls of active or inactive are those of the source.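 The calls were made as follows, unless noted: active = at least 20% inhibition of 6-phosphogluconate dehydrogenase activity; inactive = the rest.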
# Legend:
# [1] = target: 6-phosphogluconate dehydrogenase, decarboxylating (Homo sapiens) (UniProt P52209); experiment: inhibition of human phosphogluconate dehydrogenase – biochemical, recombinant enzyme, NADPH absorbance, primary screen (AID 1159550); settings: recombinant 6PGD, NADPH absorbance 341 nm; at 10 µM; stronger effect = higher value
# 6-phosphogluconate dehydrogenase, decarboxylating (Homo sapiens), sequence (P52209 whole entry, looked up, the tested form may be a part): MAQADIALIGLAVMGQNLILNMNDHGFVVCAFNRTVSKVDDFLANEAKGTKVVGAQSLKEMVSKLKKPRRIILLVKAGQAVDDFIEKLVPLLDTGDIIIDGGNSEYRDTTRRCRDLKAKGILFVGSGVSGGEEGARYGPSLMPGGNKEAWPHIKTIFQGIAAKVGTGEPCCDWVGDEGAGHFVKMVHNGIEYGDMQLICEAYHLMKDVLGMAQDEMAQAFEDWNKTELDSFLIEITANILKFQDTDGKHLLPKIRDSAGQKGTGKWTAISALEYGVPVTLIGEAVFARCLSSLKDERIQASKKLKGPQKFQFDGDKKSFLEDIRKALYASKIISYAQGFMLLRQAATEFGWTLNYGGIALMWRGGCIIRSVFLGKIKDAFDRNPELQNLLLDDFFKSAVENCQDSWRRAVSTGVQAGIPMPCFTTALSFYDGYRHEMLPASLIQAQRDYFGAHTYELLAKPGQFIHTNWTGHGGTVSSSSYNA
# [2] = target: Mitogen-activated protein kinase 7 (Homo sapiens) (UniProt Q13164); experiment: Gal4-ERK5 driven luciferase induction – cell-based, HTS, primary screen (AID 1508626;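 active = luciferase signal above three times the same-plate solvent-only control wells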;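 also: luciferase driven by Gal4-ERK5 fusion binding five Gal4 sites before minimal TATA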); settings: HeLa Gal4-ERK5 transactivation, 18 h, at 5 µM, stronger effect = higher value
# Mitogen-activated protein kinase 7 (Homo sapiens), sequence (Q13164 whole entry, looked up, the tested form may be a part): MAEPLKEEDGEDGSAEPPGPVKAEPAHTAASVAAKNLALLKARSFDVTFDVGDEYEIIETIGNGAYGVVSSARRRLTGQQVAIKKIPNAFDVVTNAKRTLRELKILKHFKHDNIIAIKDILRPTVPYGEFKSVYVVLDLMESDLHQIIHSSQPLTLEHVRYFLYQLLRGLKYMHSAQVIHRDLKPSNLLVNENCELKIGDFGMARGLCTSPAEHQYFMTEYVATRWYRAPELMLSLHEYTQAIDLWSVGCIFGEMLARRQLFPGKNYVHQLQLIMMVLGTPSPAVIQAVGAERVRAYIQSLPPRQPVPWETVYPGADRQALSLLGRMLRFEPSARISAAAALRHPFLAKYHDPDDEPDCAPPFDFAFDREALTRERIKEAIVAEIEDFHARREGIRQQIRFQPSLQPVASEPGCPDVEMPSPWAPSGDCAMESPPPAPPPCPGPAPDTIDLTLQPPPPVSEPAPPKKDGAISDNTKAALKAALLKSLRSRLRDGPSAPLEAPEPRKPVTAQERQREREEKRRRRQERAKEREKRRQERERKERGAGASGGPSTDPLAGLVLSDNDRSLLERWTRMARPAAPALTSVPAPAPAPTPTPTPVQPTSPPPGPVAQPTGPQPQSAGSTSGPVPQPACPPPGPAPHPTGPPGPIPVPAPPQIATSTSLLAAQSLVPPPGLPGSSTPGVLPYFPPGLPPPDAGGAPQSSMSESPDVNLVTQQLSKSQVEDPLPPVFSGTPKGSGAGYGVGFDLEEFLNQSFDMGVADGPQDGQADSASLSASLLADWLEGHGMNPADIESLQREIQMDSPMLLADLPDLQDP
# [3] = blockers of cellular phospholipid synthesis – cell-based, LOPAC library, screen 4, primary screen (AID 1347384; call rule not given here); settings: animal cells, phospholipid biosynthesis inhibition screen; at 10 µM
# [4] = target: NAD(+) hydrolase SARM1 (Homo sapiens) (UniProt Q6SZW1); experiment: blocking NAD cleavage by SARM1 SAM-TIR – cell lysate, NAD-Glo luminescence (AID 1508614;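 active = compound whose remaining NAD level is above about 45 nM, limit read from the data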;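 also: higher remaining NAD means stronger inhibition of SARM1 NADase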); settings: SAM-TIR HEK293T lysate NADase, at 1 µM, stronger effect = higher value
# NAD(+) hydrolase SARM1 (Homo sapiens), sequence (Q6SZW1 whole entry, looked up): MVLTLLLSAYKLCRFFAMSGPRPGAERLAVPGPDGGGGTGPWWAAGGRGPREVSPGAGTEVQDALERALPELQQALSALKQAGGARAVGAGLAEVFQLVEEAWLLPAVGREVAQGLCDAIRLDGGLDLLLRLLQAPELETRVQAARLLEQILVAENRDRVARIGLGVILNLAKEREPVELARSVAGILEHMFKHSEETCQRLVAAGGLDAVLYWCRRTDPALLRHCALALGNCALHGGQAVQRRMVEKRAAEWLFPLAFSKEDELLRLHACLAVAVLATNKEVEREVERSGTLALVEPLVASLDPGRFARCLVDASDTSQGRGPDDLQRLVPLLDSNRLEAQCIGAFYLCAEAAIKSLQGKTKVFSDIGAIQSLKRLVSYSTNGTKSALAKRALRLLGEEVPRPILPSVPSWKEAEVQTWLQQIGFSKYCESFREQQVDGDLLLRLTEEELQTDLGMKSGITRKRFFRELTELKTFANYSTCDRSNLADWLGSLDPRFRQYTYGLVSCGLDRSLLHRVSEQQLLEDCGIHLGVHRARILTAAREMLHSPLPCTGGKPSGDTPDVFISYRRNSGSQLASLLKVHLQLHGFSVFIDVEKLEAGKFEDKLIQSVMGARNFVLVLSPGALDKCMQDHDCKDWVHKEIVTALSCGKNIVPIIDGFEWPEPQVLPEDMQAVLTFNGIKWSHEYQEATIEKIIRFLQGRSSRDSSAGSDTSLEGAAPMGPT
# [5] = blockers of MitoPT in mitochondria (AID 1580; call rule not given here); settings: isolated mitochondria, permeability transition inhibition
# [6] = blockers of polyQ-driven CASP3 activation – cell-based (AID 1583); settings: polyglutamine-induced caspase-3 activation, cell assay; stronger effect = higher value;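 tested at 10 µM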
# [7] = yeast 75Q aggregation reduction – 75Q-TubU reporter (AID 1593); settings: Yeast 75Q polyglutamine aggregation reporter
# [8] = restoration of touch response, mutant HTT neurons – whole organism, C. elegans mechanosensory neurons, N-terminal huntingtin (AID 1599); settings: C. elegans polyQ-huntingtin mechanosensory neurons, stronger effect = higher value
# [9] = blockers of cytochrome c efflux from mitochondria – biochemical, purified mitochondria (AID 1603); settings: stronger effect = lower value;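 also: mouse liver mitochondria challenged with calcium chloride; signal normalized to the plate average as 100%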
# [10] = polyglutamine aggregate formation blockers (AID 1604); settings: polyglutamine-induced protein aggregation inhibition assay; stronger effect = higher value; tested at 2.5 µM
# [11] = rescue of PC12 cells from polyQ htt toxicity – LDH release (AID 1610); settings: PC12 mutant huntingtin toxicity, final LDH at 4 uM, stronger effect = lower value
# [12] = glutamate transport activators, MN-1 cells, MN-1 cell line (AID 1612); settings: MN-1 motor neuron cells, stronger effect = higher value;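 also: tested at 1 µM final; 0% = mean of DMSO vehicle wells on each plate; positive means more glutamate uptake than control and negative means less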
# [13] = 75Q-TubH aggregate inhibition, S. cerevisiae, yeast (AID 1616); settings: S. cerevisiae 75Q-TubH polyglutamine aggregation suppression; stronger effect = higher value
# [14] = target: ATP-dependent translocase ABCB1 (Homo sapiens) (UniProt P08183); experiment: P-glycoprotein substrate transport blockade – cell-based (AID 377; in the data active = fluorescence slope change above about 50%); settings: MDR1-expressing cells, fluorescent substrate accumulation slope; stronger effect = higher value; concentration not given here
# ATP-dependent translocase ABCB1 (Homo sapiens), sequence (P08183 whole entry, looked up): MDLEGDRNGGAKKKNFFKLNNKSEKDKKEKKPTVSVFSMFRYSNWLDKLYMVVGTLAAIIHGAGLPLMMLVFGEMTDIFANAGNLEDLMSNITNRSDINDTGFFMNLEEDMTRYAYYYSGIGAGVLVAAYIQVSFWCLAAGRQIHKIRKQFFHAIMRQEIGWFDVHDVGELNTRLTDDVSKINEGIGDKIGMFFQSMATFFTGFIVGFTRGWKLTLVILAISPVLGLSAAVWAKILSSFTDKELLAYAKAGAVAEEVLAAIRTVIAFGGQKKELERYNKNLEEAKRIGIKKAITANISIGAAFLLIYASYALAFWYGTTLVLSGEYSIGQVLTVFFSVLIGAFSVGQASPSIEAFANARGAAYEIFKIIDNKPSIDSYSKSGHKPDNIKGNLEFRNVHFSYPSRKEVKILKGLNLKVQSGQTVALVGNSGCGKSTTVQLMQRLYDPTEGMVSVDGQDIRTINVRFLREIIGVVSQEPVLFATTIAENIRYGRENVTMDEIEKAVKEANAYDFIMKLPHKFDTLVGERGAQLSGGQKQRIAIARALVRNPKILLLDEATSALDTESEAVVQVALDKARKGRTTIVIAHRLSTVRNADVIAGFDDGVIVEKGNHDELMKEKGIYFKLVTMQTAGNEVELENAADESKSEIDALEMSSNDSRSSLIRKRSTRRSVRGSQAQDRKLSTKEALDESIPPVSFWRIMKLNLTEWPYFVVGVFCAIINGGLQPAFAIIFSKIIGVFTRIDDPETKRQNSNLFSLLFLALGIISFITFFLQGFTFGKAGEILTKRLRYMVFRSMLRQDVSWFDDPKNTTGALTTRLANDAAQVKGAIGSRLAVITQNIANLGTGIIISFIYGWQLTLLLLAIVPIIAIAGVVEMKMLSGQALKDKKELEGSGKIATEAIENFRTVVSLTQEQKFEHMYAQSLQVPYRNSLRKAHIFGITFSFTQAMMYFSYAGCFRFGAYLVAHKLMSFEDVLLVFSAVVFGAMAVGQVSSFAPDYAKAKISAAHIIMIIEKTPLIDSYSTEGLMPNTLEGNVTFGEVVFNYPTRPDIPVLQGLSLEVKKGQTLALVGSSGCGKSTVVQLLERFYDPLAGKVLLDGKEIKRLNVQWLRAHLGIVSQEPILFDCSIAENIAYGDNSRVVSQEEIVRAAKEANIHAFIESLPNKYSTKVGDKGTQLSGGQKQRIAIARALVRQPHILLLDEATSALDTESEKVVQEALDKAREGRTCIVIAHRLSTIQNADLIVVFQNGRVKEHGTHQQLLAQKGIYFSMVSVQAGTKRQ
# [15] = P. berghei load reduction in hepatocytes – cell-based, HepG2, luciferase luminescence, HepG2 viability, primary screen (AID 624349; in the data active = parasite load remaining mostly below about 12%, no sharp cut-off; inactive = mostly above about 10%;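 also: 100% = mean of DMSO negative control wells on the same plate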); settings: P. berghei liver stage in HepG2, luciferase luminescence, concentration not given here; parasite load remaining: stronger effect = lower value; viability: measured here: HepG2 viability without parasites
# [16] = viability loss with induced miR-34 in A549 – imaging, A549 dox-inducible miR-34, nuclei and caspase counts, primary screen (AID 1347080;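 active = compounds whose cell count with miR-34 switched on is under 0.7 times the count with it off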); settings: A549 miR-34 inducible, Hoechst nuclei count, 48 h
# [17] = antimalarial activity against Dd2 strain (AID 2302;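 active = growth inhibition above 50% at the single 2 µM test dose, taken to imply half-maximal potency below 2 µM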;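 also: 0% = DMSO untreated growth and 100% = chloroquine plus artemisinin killed control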); settings: P. falciparum Dd2 in RBCs, LDH growth readout, 72 h; at 2 µM; stronger effect = higher value
# [18] = human hepatoma cell viability loss – ATP luminescence, cytotoxicity control for P. falciparum antimalarial project, primary screen (AID 2303;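 active = inhibition above 50%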;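 also: 0% = DMSO wells and 100% = digitonin-killed cells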); settings: HepG2 viability, 24-48 h, at 10 µM, stronger effect = higher value
# [19] = target: L-lactate dehydrogenase (Plasmodium falciparum (isolate CDC / Honduras)) (UniProt Q27743); experiment: PfLDH activity inhibition – cell lysate, 3D7 strain, counter-screen for P. falciparum growth inhibition project (AID 2304; call rule not given here;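 also: 0% = vehicle and 100% = reference inhibitor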); settings: P. falciparum 3D7 crude extract, LDH APAD/NBT absorbance; at 2 µM; stronger effect = higher value
# L-lactate dehydrogenase (Plasmodium falciparum (isolate CDC / Honduras)), sequence (Q27743 whole entry, looked up): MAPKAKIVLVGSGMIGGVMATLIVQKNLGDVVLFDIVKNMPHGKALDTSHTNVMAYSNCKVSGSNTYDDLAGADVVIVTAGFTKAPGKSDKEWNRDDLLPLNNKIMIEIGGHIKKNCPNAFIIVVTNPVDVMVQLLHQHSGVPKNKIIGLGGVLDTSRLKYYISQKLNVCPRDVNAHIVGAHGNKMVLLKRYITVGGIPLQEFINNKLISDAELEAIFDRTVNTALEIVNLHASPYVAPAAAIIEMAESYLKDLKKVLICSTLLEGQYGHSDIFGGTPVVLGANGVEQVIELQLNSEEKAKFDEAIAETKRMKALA
# [20] = target: Calcium-dependent protein kinase 1 (Plasmodium falciparum (isolate 3D7)) (UniProt P62344); experiment: PfCDPK1 kinase inhibitors, biochemical, TCAMS library (AID 1159585; cut-off not given, nearly all actives have IC50 up to about 0.98 µM;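 also: inhibitors leave more ATP so luminescence rises with inhibition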); settings: recombinant PfCDPK1, Kinase-Glo ATP depletion luminescence
# [21] = target: Plasmodium falciparum protein kinase 6 (PK6, PF3D7_1337100) (UniProt Q8IDW1); experiment: PfPK6 kinase inhibitors, biochemical, TCAMS library (AID 1159586; call rule not given here); settings: recombinant PfPK6, Kinase-Glo ATP depletion luminescence
# Plasmodium falciparum protein kinase 6 (PK6, PF3D7_1337100), sequence (Q8IDW1 1-305): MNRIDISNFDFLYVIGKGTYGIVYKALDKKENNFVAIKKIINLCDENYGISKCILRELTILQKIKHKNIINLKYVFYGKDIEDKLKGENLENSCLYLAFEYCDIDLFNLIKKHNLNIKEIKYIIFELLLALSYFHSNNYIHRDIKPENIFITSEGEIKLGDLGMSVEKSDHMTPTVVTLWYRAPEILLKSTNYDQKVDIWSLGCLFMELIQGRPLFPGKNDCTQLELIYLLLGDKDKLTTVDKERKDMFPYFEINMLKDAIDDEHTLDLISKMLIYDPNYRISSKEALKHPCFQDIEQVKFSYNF
# [22] = target: Protein kinase 7 (PK7), Plasmodium falciparum 3D7 (PF3D7_0213400) (UniProt Q7YTF7); experiment: inhibition of Plasmodium PK7 catalytic activity – biochemical, TCAMS antimalarial set, Kinase-Glo luminescence (AID 1159587; call rule not given here); settings: recombinant PfPK7, Kinase-Glo ATP depletion luminescence
# Protein kinase 7 (PK7), Plasmodium falciparum 3D7 (PF3D7_0213400), sequence (Q7YTF7 1-343): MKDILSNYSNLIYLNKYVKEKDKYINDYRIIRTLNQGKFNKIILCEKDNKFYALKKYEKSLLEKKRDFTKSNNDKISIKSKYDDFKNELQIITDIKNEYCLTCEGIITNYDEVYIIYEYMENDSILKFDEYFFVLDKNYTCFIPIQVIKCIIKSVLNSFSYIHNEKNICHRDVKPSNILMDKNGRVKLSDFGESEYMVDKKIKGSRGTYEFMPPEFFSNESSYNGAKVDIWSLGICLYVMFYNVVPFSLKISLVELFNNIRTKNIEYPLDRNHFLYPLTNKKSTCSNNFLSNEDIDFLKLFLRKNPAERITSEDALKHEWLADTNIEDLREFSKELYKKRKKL
# [23] = target: Calcium-dependent protein kinase 4 (Plasmodium falciparum (isolate 3D7)) (UniProt Q8IBS5); experiment: PfCDPK4 kinase inhibitors, biochemical, TCAMS library (AID 1159588; cut-off not given, nearly all actives have IC50 up to about 0.91 µM); settings: recombinant PfCDPK4, Kinase-Glo ATP depletion luminescence
# Calcium-dependent protein kinase 4 (Plasmodium falciparum (isolate 3D7)), sequence (Q8IBS5 whole entry, looked up): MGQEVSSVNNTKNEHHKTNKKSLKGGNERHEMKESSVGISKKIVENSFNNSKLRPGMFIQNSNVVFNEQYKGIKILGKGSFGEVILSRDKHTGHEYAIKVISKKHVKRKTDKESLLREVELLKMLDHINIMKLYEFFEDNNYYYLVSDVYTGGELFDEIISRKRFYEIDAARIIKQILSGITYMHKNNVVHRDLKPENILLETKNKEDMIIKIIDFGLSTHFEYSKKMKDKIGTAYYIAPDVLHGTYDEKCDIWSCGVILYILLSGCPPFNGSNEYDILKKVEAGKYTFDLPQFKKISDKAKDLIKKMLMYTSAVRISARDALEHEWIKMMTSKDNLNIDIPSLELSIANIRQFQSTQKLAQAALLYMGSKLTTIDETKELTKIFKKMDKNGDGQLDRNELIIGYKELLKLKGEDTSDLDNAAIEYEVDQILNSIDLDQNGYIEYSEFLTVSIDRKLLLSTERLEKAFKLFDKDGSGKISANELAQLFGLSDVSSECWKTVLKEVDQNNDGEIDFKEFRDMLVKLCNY
# [24] = compounds altering viability of human ES cells (AID 493140; call rule not given here;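 also: cells exposed to compounds for four days before counting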); settings: human embryonic stem cell survival screen; stronger effect = higher value
# [25] = compounds altering circadian rhythm period length – cell-based, LOPAC library, luminescence reporter (AID 2774; call rule not given here;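 also: values are relative to mean of DMSO wells on each plate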); settings: circadian reporter cells, at 7 µM, actives lie on both sides
# [26] = stronger effect = lower value, cell number ratio, induced over uninduced
# [27] = measured here: relative caspase fold change +Dox/-Dox
# [28] = measured here: total cells with miR-34 induction, stronger effect = lower value
# [29] = measured here: total cells without miR-34 induction
compound,measurement,setting,value
O=C(O)CNCP(=O)(O)O,inhibition,[1],3.86% (inactive)
same,luciferase signal,[2],40 AU (inactive)
CC(=O)OCC1=C(C(=O)O)N2C(=O)[C@@H](NC(=O)CCC[C@@H](N)C(=O)O)[C@H]2SC1,inhibition,[1],-2.43% (inactive)
same,outcome,[3],inactive
same,remaining NAD,[4],10 nM (inactive)
CO[C@@H]1C[C@@H](C[C@H]2CC[C@H](C)[C@H]([C@@H](C)C(=O)O)O2)O[C@]2(O[C@](C)([C@H]3CC[C@@](C)(C4O[C@@H](C5O[C@@](O)(CO)[C@H](C)C[C@@H]5C)C[C@@H]4C)O3)C[C@H]2C)[C@@H]1C (stereo not given in full),EC50,[5],175 nM (active)
same,inhibition,[6],49.6%
same,score,[7],0.17
same,rescue above control,[8],2.36
same,cytochrome c release ratio,[9],0.42
same,inhibition of aggregation,[10],-0.07%
same,normalised LDH release,[11],0.812
same,glutamate uptake change,[12],-43.9%
same,aggregation suppression score,[13],0.0976
same,inhibition,[1],10.1% (inactive)
Cc1c(O)c(O)cc2c1CC=C1[C@@]2(C)CC[C@@]2(C)[C@@H]3C[C@](C)(C(=O)O)CC[C@]3(C)CC[C@]12C,inhibition,[1],-26.2% (inactive)
same,luciferase signal,[2],128 AU (inactive)
CC(=O)O[C@@H]1C[C@H]2C(C)(C)C(=O)C=C[C@]2(C)[C@H]2CC[C@]3(C)C(=CC(=O)O[C@H]3c3ccoc3)[C@@]21C,inhibition,[1],4.47% (inactive)
same,luciferase signal,[2],44 AU (inactive)
CC(C)=CCC[C@]1(C)C=Cc2c(O)c3c(c(CC=C(C)C)c2O1)O[C@]12C(=C[C@@H]4C[C@H]1C(C)(C)O[C@@]2(C/C=C(/C)C(=O)O)C4=O)C3=O,inhibition,[1],-17.6% (inactive)
same,luciferase signal,[2],72 AU (inactive)
COc1cc2c(cc1O)C[C@H]1c3c(cc(O)c(OC)c3-2)CCN1C,fluorescence slope change,[14],14.6% (inactive)
same,parasite load remaining,[15],91.1% (inactive)
same,viability,[15],118%
same,inhibition,[1],3.02% (inactive)
same,fold change,[16]; [26],0.885 (inactive)
same,fold change,[16]; [27],1.54
same,cell count,[16]; [28],8000
same,cell count,[16]; [29],9040
same,luciferase signal,[2],56 AU (inactive)
COC(=O)[C@]1(C)CC[C@]2(C)CC[C@]3(C)C4=CCc5c(cc(O)c(O)c5C)[C@]4(C)CC[C@@]3(C)[C@@H]2C1,inhibition,[1],5.04% (inactive)
same,luciferase signal,[2],20 AU (inactive)
C[C@H]1CC[C@]2(NC1)O[C@H]1C[C@H]3[C@@H]4CC[C@H]5C[C@@H](O)CC[C@]5(C)[C@H]4CC[C@]3(C)[C@H]1[C@@H]2C,fluorescence slope change,[14],83.2% (active)
same,parasite load remaining,[15],75.2% (inactive)
same,viability,[15],101%
same,inhibition,[1],-31.5% (inactive)
same,fold change,[16]; [26],0.873 (inactive)
same,fold change,[16]; [27],1.03
same,cell count,[16]; [28],9790
same,cell count,[16]; [29],11200
same,luciferase signal,[2],104 AU (inactive)
C=CC12CCN(CC1)C(C(O)c1ccnc3ccc(OC)cc13)C2 (stereo not given),growth inhibition,[17],72% (active)
same,inhibition,[18],-6% (inactive)
same,inhibition,[19],-9% (inactive)
same,outcome,[20],inactive
same,outcome,[21],inactive
same,outcome,[22],inactive
same,outcome,[23],inactive
COc1ccc(CC2c3cc(OC)c(OC)cc3CCN2C)cc1OC (stereo not given),fluorescence slope change,[14],206% (active)
same,survival,[24],6.67 (inactive)
same,parasite load remaining,[15],122% (inactive) and 66.2% (inactive)
same,viability,[15],98.7% and 71.4%
same,inhibition,[1],-3.74% (inactive)
same,fold change,[16]; stronger effect = lower value,0.878 (inactive)
same,fold change,[16]; [27],1.5
same,cell count,[16]; [28],9520
same,cell count,[16]; [29],10800
CC(=O)[O-].CC(=O)[O-].[Cd+2],inhibition,[1],6.37% (inactive)
same,luciferase signal,[2],740 AU (inactive)
NNCc1cccc(O)c1,period change,[25],-0.07 h (inactive)
same,inhibition,[1],15.8% (inactive)
CN1Cc2c(ccc3c2OCO3)[C@@H]2[C@H]1c1cc3c(cc1C[C@@H]2O)OCO3,fluorescence slope change,[14],54.5% (active)
same,survival,[24],0.417 (inactive)
same,parasite load remaining,[15],92.6% (inactive)
same,viability,[15],77.6%
same,inhibition,[1],7.55% (inactive)
O=C(O)COc1cc(Cl)c(Cl)cc1Cl,inhibition,[1],6.47% (inactive)
same,luciferase signal,[2],60 AU (inactive)
CC1(C)C(=O)C=C[C@@]2(C)C1=C(O)C(=O)[C@]1(C)[C@@H]2CC[C@@]2(C)[C@H](c3ccoc3)C[C@H]3O[C@]321,inhibition,[1],11.8% (inactive)
same,luciferase signal,[2],12 AU (inactive)
CC[C@@H](C)C(=O)O[C@H]1[C@H](O)[C@H]2[C@@H](CN3C[C@@H](C)CC[C@H]3[C@@]2(C)O)[C@@H]2C[C@]34O[C@]5(O)[C@@H](OC(=O)[C@@](C)(O)CC)CC[C@@]3(C)[C@@H]5[C@@H](OC(C)=O)[C@@H](OC(C)=O)[C@H]4[C@@]21O,inhibition,[1],-7.64% (inactive)
same,luciferase signal,[2],108 AU (inactive)
CC1(C)C(=O)C=C[C@]2(C)[C@H]3CC[C@@]4(C)[C@H](c5ccoc5)OC(=O)[C@H]5O[C@]54[C@]3(C)[C@H](O)C[C@@H]12,inhibition,[1],3.18% (inactive)
same,luciferase signal,[2],16 AU (inactive)
C[C@H]1O[C@@H](O[C@H]2[C@@H](O)C[C@H](O[C@H]3[C@@H](O)C[C@H](O[C@H]4CC[C@@]5(C)[C@H](CC[C@@H]6[C@@H]5CC[C@]5(C)[C@@H](C7=CC(=O)OC7)[C@@H](O)C[C@]65O)C4)O[C@@H]3C)O[C@@H]2C)C[C@H](O)[C@@H]1O,inhibition,[1],-2.27% (inactive)
same,luciferase signal,[2],16 AU (inactive)
CO[C@H]1C[C@H](O[C@H]2CC[C@@]3(C)[C@H](CC[C@@H]4[C@@H]3CC[C@]3(C)[C@@H](C5=CC(=O)OC5)[C@@H](OC(C)=O)C[C@]43O)C2)O[C@@H](C)[C@@H]1O,inhibition,[1],5.8% (inactive)
same,luciferase signal,[2],32 AU (inactive)
CNC(=O)Oc1cccc2c1OC(C)(C)C2,inhibition,[1],-14.7% (inactive)
same,luciferase signal,[2],44 AU (inactive)
COP(=S)(OC)Oc1ccc([N+](=O)[O-])cc1,inhibition,[1],-0.396% (inactive)
same,luciferase signal,[2],72 AU (inactive)
C[C@@H](CO)NC(=O)[C@@H]1C=C2c3cccc4[nH]cc(c34)C[C@H]2N(C)C1,inhibition,[1],-3.88% (inactive)
same,remaining NAD,[4],10 nM (inactive)
same,luciferase signal,[2],20 AU (inactive)
